The record followed here is PubChem BioAssay AID588325 (National Center for Advancing Translational Sciences (NCATS), 2011).

The structures appear in SMILES notation. Records with an inconclusive call do not appear. Calls of active or inactive are those of the source. Calls follow the shape of the dose curve; as a rule, active = well fitted curve in the direction sought with a large enough effect; inconclusive = small, poorly fitted or top-dose-only effect, or effect the other way, or another doubt; inactive = no such curve, though single readings can be large or run the other way.

This assay can be described thus: Confirmatory Assay to Find Inhibitors of T. brucei phosphofructokinase: Cytotoxictity in KB-3-1. The note with it: KB-3-1 human cells cytotoxicity counter-screen; series mostly up to 46.1 µM; activity change, negative = cytotoxicity: at the top concentration. An excerpt: Various species of the protozoan family Trypanosomatidae are responsible for a range of serious human diseases in tropical and subtropical areas of the world. […] Many of the disorders caused by trypanosomatids are fatal if left untreated, but most currently used drugs are inefficient and toxic.
Oxidative metabolism involving the mitochondrial tricarboxylic acid cycle and oxidative phosphorylation are repressed in these parasites, and recent RNA interference (RNAi) experiments have shown that even partial depletion of certain individual glycolytic enzymes can lead to the death of cultured parasites. One such glycolytic enzyme, phosphofructokinase (PFK), catalyzes the formation of fructose-1,6-bisphosphate (F1,6BP) and ADP from fructose-6-phosphate (F6P) and ATP, and in many metabolic circumstances makes an important contribution to the control of flux through the glycolytic pathway. As a specific glycolytic target, PFK is particularly attractive as it catalyzes the first irreversible step in glycolysis, and structural and kinetic studies have shown very substantial and essential differences from corresponding host enzymes, allowing for the discovery of parasite-selective inhibitors.
Confirmed qHTS active compounds were tested for toxicity against the KB-3-1 human cervical carcinoma cell lines. This line havs historically been used as representative human cells in in vitro Trypanosoma assays, and so provide a relevant surrogate for human cells in testing Tb PFK inhibitor toxicity.
NIH Chemical Genomics Center [NCGC]
NIH Molecular Libraries Probe Centers Network [MLPCN]
Assay Submitter (PI): Malcom Walkinshaw, University of Edinburg
KB-3-1 cells were dispensed into white solid 1536-microwell plates in 5 uL media (high glucose DMEM, 10% FBS) with a Thermo Multidrop. The plates were incubated at 37 degrees Celsius for 2 hours, and subsequently treated with compounds using the Kalypsys pin tool, delivering 23 nL of test compounds to each well. The plates were then incubated for an additional 72 hours at 37 degrees Celsius. Cytotoxicity was assessed by adding 2.5 uL of Cell-Titer Glo (Promega, Madison, WI) via Multidrop, incubating at room temperature for 10 min and reading luminescence on the Perkin Elmer ViewLux using a 1 second exposure and 1x binning. DMSO-treated cells were included as negative control, while media-only wells were used as a positive control equivalent to 100% cell toxicity for the sake of data normalization.
As for `Cc1cc(N[S+](=O)([O-])c2ccc3cc(NC(=O)Cc4ccc(Cl)c(Cl)c4)ccc3c2)no1`, the “activity change, negative = cytotoxicity” value is -2.44% (inactive).
`O=C(Cc1ccc(Cl)c(Cl)c1)Nc1ccc(S(=O)(=O)Nc2ccc(C(=O)O)cc2)cc1`: the “activity change, negative = cytotoxicity” value was 8.3% (inactive).
The figure for `Cc1cc(NS(=O)(=O)c2ccc(N(C)C(=O)Cc3ccc(Cl)c(Cl)c3)cc2)no1` is -0.538% (inactive); for `Cc1cc(NS(=O)(=O)c2ccc(NC(=O)Cc3cccc(Cl)c3)cc2)no1` it is -2.52% (inactive); for `Cc1cc(NS(=O)(=O)C2CCN(C(=O)Cc3ccc(Cl)c(Cl)c3)CC2)no1` it is -7.05% (inactive).
Take `Cc1cc(NS(=O)(=O)c2ccc(NCCc3ccc(Cl)c(Cl)c3)cc2)no1`: the “activity change, negative = cytotoxicity” value is 2.76% (inactive).
The same measure for `Cc1cc(NS(=O)(=O)c2ccc(NC(=O)Cc3ccc4ccccc4c3)cc2)no1`: 9.72% (inactive).
With `O=C(Cc1ccc(Cl)c(Cl)c1)Nc1ccc(S(=O)(=O)Nc2cccc(C(=O)O)c2)cc1`, the “activity change, negative = cytotoxicity” value is 11.4% (inactive).
The figure for `Cc1cc(NS(=O)(=O)c2ccc(NS(=O)(=O)Cc3ccc(Cl)c(Cl)c3)cc2)no1` is 7.09% (inactive); for `Cc1cc(NS(=O)(=O)c2ccc(NC(=O)Cc3ccc(C)c(F)c3)cc2)no1` it is -3.65% (inactive).
The figure for `Cc1cc(NS(=O)(=O)c2ccc(NC(=O)c3ccc(Cl)c(Cl)c3)cc2)no1` is -2.15% (inactive); for `Cc1cc(NS(=O)(=O)c2ccc(NC(=O)Cc3ccc(C)c(C)c3)cc2)no1` it is -4.17% (inactive); for `Cc1cc(NS(=O)(=O)c2ccc(NC(=O)C(C)(C)c3ccc(Cl)c(Cl)c3)cc2)no1` it is 13.5% (inactive).
For `Cc1cc(NC(=O)c2ccc(NC(=O)Cc3ccc(Cl)c(Cl)c3)cc2)no1`, the “activity change, negative = cytotoxicity” value was 0.287% (inactive).
The same measure for `Cc1cc(NS(=O)(=O)Cc2ccc(NC(=O)Cc3ccc(Cl)c(Cl)c3)cc2)no1`: -0.6% (inactive); for `COc1ccc(CC(=O)Nc2ccc(S(=O)(=O)Nc3cc(C)on3)cc2)cc1C`: -9.25% (inactive); for `Cc1cc(NS(=O)(=O)c2ccc(NC(=O)Cc3ccc(Cl)cc3)cc2)no1`: -0.216% (inactive).
With `Cc1cc(NS(=O)(=O)c2ccc(NC(=O)Cc3ccc(Cl)c(F)c3)cc2)no1`, the “activity change, negative = cytotoxicity” value was -4.78% (inactive).
Regarding `Cc1cc(NS(=O)(=O)c2ccc(NC(=O)Cc3ccc(Cl)cc3Cl)cc2)no1`, the “activity change, negative = cytotoxicity” value is 5.04% (inactive).
The figure for `Cc1cc(NS(=O)(=O)c2ccc(C(=O)NCc3ccc(Cl)c(Cl)c3)cc2)no1` is 21.8% (inactive).
The same measure for `Cc1cc(NS(=O)(=O)CCNC(=O)Cc2ccc(Cl)c(Cl)c2)no1`: 11.2% (inactive); for `O=C(Cc1ccc(Cl)c(Cl)c1)Nc1ccc(S(=O)(=O)Nc2cncnc2)cc1`: 5.74% (inactive).
The same measure for `O=C(Cc1ccc(Cl)c(Cl)c1)Nc1ccc(S(=O)(=O)O)cc1`: 6.38% (inactive); for `Cc1cc(NS(=O)(=O)c2ccc(NC(=O)Cc3ccc(Cl)c(Cl)c3)cc2)n(C)n1`: 4.89% (inactive).
For `Cc1cc(NS(=O)(=O)c2ccc(NC(=O)CCc3ccc(Cl)c(Cl)c3)cc2)no1`, the “activity change, negative = cytotoxicity” value was -12.1% (inactive).
The same measure for `COc1ccc(CC(=O)Nc2ccc(S(=O)(=O)Nc3cc(C)on3)cc2)cc1OC`: -4.67% (inactive); for `O=C(Cc1ccc(Cl)c(Cl)c1)Nc1ccc(S(=O)(=O)Nc2ccon2)cc1`: -0.619% (inactive); for `Cc1cc(NS(=O)(=O)c2cccc(NC(=O)Cc3ccc(Cl)c(Cl)c3)c2)no1`: -5.11% (inactive).
